In PubChem BioAssay (NCI) one finds growth data, which are given here for 15 molecules.

Among the test systems are DU-145 prostate; K-562 leukemia; MDA-MB-231 breast; RXF 393 renal; SF-268 CNS; SF-295 CNS; SF-539 CNS; UACC-257 melanoma; M14 melanoma; MALME-3M melanoma.
Holding throughout (experiment): NCI-60 one-dose screen, 48 h (100 = growth as untreated, 0 = no growth, -100 = all killed)
Common to all, as to settings: 10 µM unless noted

Compounds without any hit were thinned out: in the full panel of roughly 83,000, 20% have a hit.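 Cell lines were cultured in 96-well plates, exposed to a single compound concentration, and assessed for percent growth 48 hours later.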 Unmarked numbers belong to inactive results. Activity calls are given as the source filed them. How the source made its calls: active means growth percent below 10; inactive means the rest.

With `N#CC1c2ccccc2C=CN1C(=O)N(c1ccccc1)c1ccccc1` (stereo not given), the growth was 42.9% with DU-145 prostate; 5.35% (active) in the test on K-562 leukemia; 70.6% in the test with MDA-MB-231 breast; 2.13% (active) in the test with RXF 393 renal; 79.6% with SF-268 CNS; 67.7% with SF-295 CNS. Further, the growth in the test with SF-539 CNS is 109%; with UACC-257 melanoma it was -1.11% (active); in the test on M14 melanoma it was 42.5%.
Consider `Nc1ccc2c(c1Br)Cc1ccccc1-2`, for which the growth in the test with DU-145 prostate is 106%; in the test on K-562 leukemia, 95.2%; in the test with MDA-MB-231 breast, 74.7%; in the test with RXF 393 renal it was 111%; in the test on SF-268 CNS, 86.7%; in the test with SF-295 CNS it was 92.1%. The figures for the growth in the test on SF-539 CNS, in the test on UACC-257 melanoma and with M14 melanoma were 79.4%, 114% and 105%, respectively.
`CC(=O)N1N=C(c2ccc(C(F)(F)F)cc2)CC1c1ccc2c(c1)OCO2` (stereo not given): the growth in the test on DU-145 prostate was 113%; in the test with K-562 leukemia, 73.8%; in the test on MDA-MB-231 breast it was 82.3%; in the test with RXF 393 renal it was 107%; in the test with SF-268 CNS, 104%; in the test on SF-295 CNS, 67.1%. The growth was 101% in the test with SF-539 CNS, 102% in the test with UACC-257 melanoma and 69.7% with M14 melanoma.
Regarding `COC(=O)CC1=C(c2ccc([N+](=O)[O-])cc2)CCC1=O`, the growth in the test on DU-145 prostate is 101%; in the test on K-562 leukemia, 98.7%; in the test on MDA-MB-231 breast, 102%; with RXF 393 renal it was 110%; in the test with SF-268 CNS, 101%; in the test with SF-295 CNS, 100%. Further, the growth with SF-539 CNS is 97%; in the test with UACC-257 melanoma, 109%; with M14 melanoma it was 109%.
As to `Nc1ccc(N=Nc2ccccc2)cc1[N+](=O)[O-]`, the growth is 109% with DU-145 prostate; 87.4% in the test with K-562 leukemia; 65.8% with MDA-MB-231 breast; 104% in the test on RXF 393 renal; 85.3% in the test with SF-268 CNS; 113% in the test on SF-295 CNS. Moreover, the figures for the growth in the test with SF-539 CNS, in the test on UACC-257 melanoma and in the test with M14 melanoma were 92.6%, 103% and 104%, respectively.
For the molecule `Cc1cccc2nnc(-c3ccccc3)n12`, the growth was 124% with DU-145 prostate; 100% in the test on K-562 leukemia; 94.5% in the test with MDA-MB-231 breast; 117% with RXF 393 renal; 111% in the test on SF-268 CNS; 109% with SF-295 CNS. For the same molecule, the growth in the test on SF-539 CNS was 108%; with UACC-257 melanoma, 105%; in the test on M14 melanoma it was 102%.
For the molecule `Nc1ccccc1-c1ccn[nH]1`, the growth with DU-145 prostate is 101%; in the test with K-562 leukemia it was 78.5%; with MDA-MB-231 breast, 101%; with RXF 393 renal it was 111%; with SF-268 CNS, 88.8%; with SF-295 CNS, 101%. The figures for the growth in the test with SF-539 CNS, in the test on UACC-257 melanoma and in the test with M14 melanoma were 97.9%, 103% and 94.2%, respectively.
Consider `CN(C)CCC(=O)Nc1ccc(-n2cc(-c3cccc(NC(=S)Nc4cccc(-c5cn(-c6ccc(NC(=O)CCN(C)C)cc6)nn5)c4)c3)nn2)cc1`, for which the growth in the test on DU-145 prostate is 115%; in the test with K-562 leukemia, 18.6%; in the test on MDA-MB-231 breast, 107%; with RXF 393 renal it was 135%; in the test on SF-268 CNS, 98.6%; in the test with SF-295 CNS it was 65.3%. The growth in the test with SF-539 CNS is 97.6%; in the test with UACC-257 melanoma it was 117%; in the test on M14 melanoma it was 112%.
`CC1C(C)N(C(=O)CCl)c2ccccc2N1C(=O)CCl` (stereo not given): the growth was -94.9% (active) in the test on DU-145 prostate; -0.205% (active) in the test on K-562 leukemia; -53.8% (active) in the test on MDA-MB-231 breast; -53.9% (active) with RXF 393 renal; -77.9% (active) with SF-268 CNS; -66.7% (active) with SF-295 CNS. For the same molecule, the growth was -94.8% (active) with SF-539 CNS, -70.3% (active) in the test with UACC-257 melanoma and -81.8% (active) in the test on M14 melanoma.
For the molecule `COc1ccc(N2CCN(CC(=O)N3CCN(c4nnc(-c5ccc(Cl)cc5)c(-c5ccc(Cl)cc5)n4)CC3)CC2)cc1`, the growth is 70.6% in the test with DU-145 prostate; 22.3% with K-562 leukemia; 81.7% in the test on MALME-3M melanoma; 84.1% in the test on MDA-MB-231 breast; 69.8% in the test with SF-268 CNS; 53.9% in the test with SF-295 CNS. For the same molecule, the growth in the test on SF-539 CNS is 30.7%; in the test on M14 melanoma it was 59.8%.
For the molecule `COc1ccc2c(=O)c(OC)c(-c3cc(OC)c(OC)c(OC)c3)oc2c1`, the growth was 109% with DU-145 prostate; 87.1% in the test with K-562 leukemia; 113% with MALME-3M melanoma; 84.1% in the test on MDA-MB-231 breast; 100% with SF-268 CNS; 113% in the test on SF-295 CNS. For the same molecule, the growth was 91.5% in the test with SF-539 CNS and 109% with M14 melanoma.
In the case of `COc1cccc(N2CCN(CC(=O)N3CCN(c4nnc(-c5ccc(Cl)cc5)c(-c5ccc(Cl)cc5)n4)CC3)CC2)c1`, the growth was 89% in the test on DU-145 prostate; 32.6% in the test on K-562 leukemia; 92.2% in the test on MALME-3M melanoma; 83.1% with MDA-MB-231 breast; 84.1% in the test on SF-268 CNS; 66.7% in the test on SF-295 CNS. In addition, the figures for the growth with SF-539 CNS and with M14 melanoma were 57.8% and 70.5%, respectively.
In the case of `CCOC(=O)CNC(=O)C1(NC(=O)CNC(=O)OCc2ccccc2)CCCC1`, the growth with DU-145 prostate is 121%; in the test on K-562 leukemia, 103%; with MDA-MB-231 breast, 99.1%; in the test with RXF 393 renal, 135%; in the test with SF-268 CNS, 107%; in the test with SF-295 CNS, 126%. In addition, the values for the growth in the test with SF-539 CNS, in the test on UACC-257 melanoma and in the test on M14 melanoma were 92.2%, 110% and 110%, respectively.
For the molecule `COc1ccc(C(=O)/C=C/c2ccc(C)cc2)cc1OC`, the growth in the test with DU-145 prostate is 11.3%; in the test with K-562 leukemia it was 21.1%; with MALME-3M melanoma, 101%; in the test on MDA-MB-231 breast it was 90.7%; in the test with SF-268 CNS it was 57.3%; in the test with SF-295 CNS, 101%. In addition, the growth was 70.3% in the test with SF-539 CNS and 99.2% with M14 melanoma.
In the case of `Cc1sc2nc3c4ccccc4c(NCCCN(C)C)nn3c(=O)c2c1C`, the growth in the test on DU-145 prostate is 41.5%; with K-562 leukemia, -73.8% (active); in the test on MALME-3M melanoma, -42.2% (active); in the test with MDA-MB-231 breast, -23.6% (active); in the test on SF-268 CNS it was 66.7%; with SF-295 CNS, 65.6%. In addition, the growth in the test on SF-539 CNS is 29%; with M14 melanoma, -95.6% (active).
